Assay results reported in PubChem BioAssay AID2129 (The Scripps Research Institute Molecular Screening Center, 2009).
Among all 320,000 compounds or so, about 2,200 (0.69%) were called active.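 The calls were made as follows: active = inhibition above the mean of all tested compounds plus 3 SD, cutoff set per campaign (cut at about 30% in these data); inactive = the rest.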 This excerpt belongs to a sample that is enriched for actives.

What follows are compounds tested against Bcl-2-like protein 1 (Homo sapiens) (UniProt Q07817) (assay: Bcl-xL/Bim BH3 interaction blockers – biochemical, fluorescence polarization, HTS, primary screen (AID 2129;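 also: 0% = DMSO wells and 100% = unlabeled Bim-BH3 peptide competitor; inhibitors lower millipolarization by displacing the labeled peptide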)). Settings: GST-Bcl-xL / FITC-Bim BH3 peptide fluorescence polarization; at 10.9 µM; stronger effect = higher value.
Bcl-2-like protein 1 (Homo sapiens), sequence (Q07817 whole entry, looked up): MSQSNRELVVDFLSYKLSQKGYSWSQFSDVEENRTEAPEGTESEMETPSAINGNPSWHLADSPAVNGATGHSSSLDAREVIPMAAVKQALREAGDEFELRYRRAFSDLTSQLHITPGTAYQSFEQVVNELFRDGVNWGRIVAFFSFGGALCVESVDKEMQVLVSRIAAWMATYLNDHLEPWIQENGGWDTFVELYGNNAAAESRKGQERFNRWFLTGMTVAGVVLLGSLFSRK
For Cc1cc(C)c(/C=C2\C(=O)Nc3ccccc32)[nH]1, the inhibition was 163% (active).
In the case of COc1ccc(S(=O)(=O)N(C)CC(=O)NCCCN2CCOCC2)cc1Cl, the inhibition is reported as -0.96% (inactive).
In the case of COc1cc2nc(CN(C)Cc3ccc(F)cc3)[nH]c(=O)c2cc1OC, the inhibition is reported as -1.08% (inactive).
With O=C(Cn1cc(C(F)(F)F)ccc1=O)N/N=C/c1ccc(Cl)cc1Cl the inhibition was 4.51% (inactive).
N#Cc1c(-c2ccccc2)cc(-c2ccccc2)nc1SCC(=O)O was tested, and the inhibition was 6.81% (inactive).
In the case of Cc1cc(C)c[n+](-c2nc3ccccc3nc2[N-]S(=O)(=O)c2cccs2)c1, the inhibition is reported as 5.77% (inactive).
In the case of COCCOC(=O)c1sc(=S)n(CCOC)c1N, the inhibition is reported as 90.3% (active).
In the case of COc1cc(/C=C2\CCCc3c2nc2ccccc2c3C(=O)O)cc(Cl)c1O, the inhibition is reported as 9.54% (inactive).
For CCCCCCCCCOC1OC(CO)C(O)C(O)C1NC(C)=O (configuration not stated), the inhibition was 0.06% (inactive).
In the case of C/C(CC(=O)NC(C)c1ccccc1)=N\NC(N)=S (configuration not stated), the inhibition is reported as 4.39% (inactive).
For CC1(C)c2[nH]c3ccccc3c2C[C@H]2C(=O)N(N)CC(=O)N21, the inhibition was 1.69% (inactive).
In the case of COc1ccc(-c2onc3ccc(C(C)=O)cc23)cc1, the inhibition is reported as 178% (active).
In the case of CCOc1cc(/C=C/C(=O)OCC(=O)NCCN2C(=O)CSC2=O)ccc1OCC(C)C, the inhibition is reported as -5% (inactive).
In the case of CCOc1ccc(C2C3=C(CCCC3=O)N(CC(=O)O)C3=C2C(=O)CCC3)cc1, the inhibition is reported as 6.72% (inactive).
CC[N+](C)(CC)CCC[n+]1c(-c2ccccc2)c2cc(N)ccc2c2ccc(N)cc21 was tested, and the inhibition was 123% (active).
Cc1ccc(CNS(=O)(=O)c2ccc3c(c2)N(C)CCO3)cc1 was tested, and the inhibition was 8.25% (inactive).
With O=C(N1CCCCC1)N1CCN(C(=O)N2CCCCC2)CC1 the inhibition was 6.91% (inactive).
With COc1cc(C(=O)N2C(=O)c3cccc(N)c3C2=O)cc(OC)c1OC the inhibition was 11.8% (inactive).
COc1ccccc1-n1cnc2cc(NS(=O)(=O)c3ccccc3)ccc21 was tested, and the inhibition was 2.73% (inactive).
With Cc1ccc(NS(=O)(=O)c2ccc3c(c2)NC(=O)CO3)cc1 the inhibition was 0.04% (inactive).
O=C(Cn1nc([N+](=O)[O-])nc1Br)NC1CCCCC1 was tested, and the inhibition was 0.58% (inactive).
With O=C1c2ccccc2C(=O)c2c1cccc2N1CCN(Cc2ccccc2)CC1 the inhibition was 7.24% (inactive).
In the case of CCOc1ccc2[nH]c(=O)c(CN(Cc3nnnn3CCc3ccccc3)CC3CCCO3)cc2c1 (configuration not stated), the inhibition is reported as 0.19% (inactive).
For COc1ccc(CNc2nc3c(c(=O)[nH]c(=O)n3C)n2Cc2ccccc2)cc1, the inhibition was 2.21% (inactive).
In the case of COCCn1c(N)c(N(Cc2ccccc2)C(=O)C2CCCCC2)c(=O)[nH]c1=O, the inhibition is reported as -0.25% (inactive).
CC/C(C)=N/Nc1nc2sc3c(c2c(=O)[nH]1)CC(C)(C)OC3 was tested, and the inhibition was 67.3% (active).
With NC(=O)CC(NC(=O)Cc1cccc2ccccc12)c1ccc(NCc2cc(F)ccc2F)c([N+](=O)[O-])c1 (configuration not stated) the inhibition was -3.93% (inactive).
NC(=O)c1nsc(C(=O)N(CC(=O)NCc2ccc(F)cc2)Cc2ccco2)c1N was tested, and the inhibition was 1.4% (inactive).
In the case of O=C(CSc1ncccn1)N1CCCC1, the inhibition is reported as 1.98% (inactive).
In the case of Cc1cccc(NC(=O)c2cc(S(=O)(=O)N3CCC4(CC3)OCCO4)ccc2F)c1, the inhibition is reported as 0.06% (inactive).
With O=S(=O)(c1ccc(SCc2ccccc2)nc1)N1CCCCCC1 the inhibition was 5.07% (inactive).
In the case of Cc1noc(C)c1CSCC(=O)Nc1nc2ccc(Oc3ccccc3)cc2s1, the inhibition is reported as 3.02% (inactive).
